Results with a measured potency or affinity are listed apart.

The target of the experiment is Protein translocase subunit SecA (Escherichia coli (strain K12)) (UniProt P10408). Briefly: Assay to Identify E. coli SecA ATPase Inhibitors. The experiment is classed as functional. The arrangement: scale not given: direction of the effect not stated beside the values. The following applies: 30 µM.
Chain of Protein translocase subunit SecA (Escherichia coli (strain K12)) (P10408 whole entry): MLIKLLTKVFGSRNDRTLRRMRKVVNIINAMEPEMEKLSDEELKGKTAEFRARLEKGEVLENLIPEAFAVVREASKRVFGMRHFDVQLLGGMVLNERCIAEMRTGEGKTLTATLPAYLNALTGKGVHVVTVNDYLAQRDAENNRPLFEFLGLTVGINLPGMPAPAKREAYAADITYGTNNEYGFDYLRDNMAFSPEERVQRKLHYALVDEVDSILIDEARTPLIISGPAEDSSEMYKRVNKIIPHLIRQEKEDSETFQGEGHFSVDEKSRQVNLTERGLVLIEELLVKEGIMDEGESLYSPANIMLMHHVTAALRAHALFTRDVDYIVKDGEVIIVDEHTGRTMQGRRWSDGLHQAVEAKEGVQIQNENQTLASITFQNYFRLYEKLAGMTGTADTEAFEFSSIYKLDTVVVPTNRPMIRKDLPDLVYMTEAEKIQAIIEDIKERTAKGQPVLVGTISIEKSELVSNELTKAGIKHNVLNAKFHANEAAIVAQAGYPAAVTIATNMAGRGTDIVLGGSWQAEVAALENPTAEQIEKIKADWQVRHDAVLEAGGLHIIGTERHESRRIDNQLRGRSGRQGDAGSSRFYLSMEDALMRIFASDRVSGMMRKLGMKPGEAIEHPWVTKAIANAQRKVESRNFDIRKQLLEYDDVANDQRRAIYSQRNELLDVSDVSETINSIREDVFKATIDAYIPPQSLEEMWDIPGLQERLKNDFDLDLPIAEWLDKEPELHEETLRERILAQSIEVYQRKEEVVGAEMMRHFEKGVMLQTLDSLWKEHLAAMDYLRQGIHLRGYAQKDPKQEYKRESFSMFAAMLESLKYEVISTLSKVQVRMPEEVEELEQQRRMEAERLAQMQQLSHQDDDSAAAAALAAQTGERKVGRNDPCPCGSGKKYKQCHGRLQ
As to `CCn1nc(C(=O)N2CCCC(n3cncn3)C2)ccc1=O` (centres undefined), the Percent Effect is -3.67%. Next, `CNc1nc(C)c(C(=O)N2CCCCC2CN2CCCCCC2)s1` (centres undefined): -4.61%; `CCOCC(=O)N1C[C@@H](O)[C@H](N(C)Cc2ccc(OC)cc2)C1`: -3.53%; `c1cnc(NCc2ncn3c2CN(Cc2cccnc2)CCC3)nc1`: -0.478%. On to `O=C1CCSCC(C(=O)N2CCOCC2)N1` (centres undefined), for which the Percent Effect is -5.1%. For `O=C(COCc1nc(-c2ccncc2)no1)N1CCCCCC1`, the Percent Effect was -5.55%. Take `CCc1csc(C2CCCN(C(=O)c3cnn(CC)c3)C2)n1` (centres undefined): the Percent Effect is -1.78%. Take `COc1ccc(CCC(=O)Nc2cccnc2N2CCCC2)cc1Br`: the Percent Effect was -6.14%.

As for `CC(=O)c1ccc(N2CCCC(CO)(CCOc3ccccc3)C2)nc1` (centres undefined), the Percent Effect is -1.73%. `c1cncc(C2COC3(CCN(CC4CC4)CC3)C2)c1` (centres undefined): the Percent Effect was -5.88%. The result for `Cc1ccc2c(n1)N(CCn1cccn1)CCN(C(=O)NC1CC1)C2` reads -4.03%; that for `Cc1cnn(C2CCCN(C(=O)c3cnc4ccccc4n3)C2)c1` (centres undefined), -3.93%. As for `CCCc1cc(=O)n(CC(N)=O)c(-n2nc(C)cc2C)n1`, the Percent Effect was -1.73%.

Take `Cc1cc(C)n(C2CCCN(C(=O)c3cc(C4CC4)on3)C2)n1` (centres undefined): the Percent Effect is -4.93%. Next, `Cc1ccc(Nc2nccc(C3CCCN(CC(=O)N(C)C)C3)n2)nc1` (centres undefined): -5.52%; `CC(C)c1cccc(CSc2nnc(CN3CCCC3=O)o2)n1`: 2.49%. On to `N#Cc1ccc(OCCN2CCc3c(ncn3C3CC3)C2)cc1`, for which the Percent Effect was -3.1%. On to `O=C(NCc1nncn1-c1ccccc1)C1CC(=O)N(CC2CC2)C1` (centres undefined), for which the Percent Effect was -6.4%. Next, `CCc1nccn1C1CCCN(C(=O)Cc2n[nH]c3ccccc23)C1` (centres undefined): -3.99%. The result for `CN(Cc1ccsc1)C(=O)c1cccc(NS(C)(=O)=O)c1` reads -5.08%; that for `CNC(=O)CS(=O)(=O)Cc1coc(-c2ccc(OC)cc2)n1`, -3.22%; that for `CC(C)CS(=O)(=O)CC(=O)N(C)Cc1ccc(OC(F)F)cc1`, -4.46%.

In the case of `CN(Cc1ccccn1)C1COC2(CCN(Cc3cccnc3)CC2)C1` (centres undefined), the Percent Effect is -2.78%. On to `COc1ccc(C2=C(C)C(N3CCc4ccccc4C3)=NS2(=O)=O)cc1`, for which the Percent Effect was -1.81%. Take `Cn1c(C2CC2)nc2c1CCN(CC(=O)Nc1nncs1)C2`: the Percent Effect was -2.25%. In the case of `Cc1cccc(CN2CCN(Cc3ccccc3)CC(O)C2)n1` (centres undefined), the Percent Effect was -1.78%. With `CCn1cc(CN2CCCN(C(=O)C3=NN(C)C(=O)CC3)CC2)cn1`, the Percent Effect stood at 0.989%. As to `O=C(CN1CCc2cncnc2C1)NCCOc1ccccc1`, the Percent Effect was -4.25%. For `Cc1ncsc1C(=O)N(C)CCc1ccncc1`, the Percent Effect was -2.19%. Next, `N#Cc1cccc(CS(=O)(=O)NCC(O)Cc2ccccc2)c1` (centres undefined): -4.15%; `Cc1ccc(-c2nc(CN3CCc4nn(C)c(=O)cc4C3)co2)cc1`: -3.32%; `Cc1cc(C)n(CC2CCCN2CC(=O)N(C)C)n1` (centres undefined): -2.72%. Next, `CN(C)S(=O)(=O)N1CCC(Oc2ccc(C#N)cc2)CC1`: -1%; `CC(C)c1cc(NC(=O)CN2CCc3cncnc3C2)on1`: -5.41%.

`CCc1nc(CN(Cc2cccs2)CC2CCCO2)no1` (centres undefined): the Percent Effect was -0.473%. For the molecule `CCCN1CC(C(=O)Nc2ccccn2)CC1=O` (centres undefined), the Percent Effect stood at 0.0255%. Next, `Cc1cnn(CCNCc2ccc(F)cc2Cl)c1`: -3.52%; `O=C(c1ccn(-c2cccc(F)c2)n1)N1CCCC(n2cccn2)C1` (centres undefined): -4.17%. For `N#Cc1ccnc(N2CCN(C(=O)Cc3ccc4c(c3)CCO4)CC2)c1`, the Percent Effect was -5.74%.

These data come from ChEMBL document CHEMBL3988442, “University of Dundee, Small-Polar-MMV Screening Library” (2021).
